This is part of a sample that, as a whole, favours compounds with a hit. Of some 79,000 tested, about 15% had one in any assay. Unmarked numbers belong to inactive results. The source made the active and inactive calls. Cut-off read from the data, not from the text of the source: active = growth inhibition above about 70%; inactive = the rest.

Test [1] can be described thus: NCI Yeast Anticancer Drug Screen. Data for the rad50 strain (AID 155).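 Note: 0% = growth of vehicle-only cultures of the same strain.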 The settings on record: S. cerevisiae rad50 strain growth inhibition; at 50.0 µM; stronger effect = higher value. Summed up: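 DNA repair mutant yeast, compound exposure, growth read-out; inhibition is taken relative to vehicle.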
A short description of test [2]: NCI Yeast Anticancer Drug Screen. Data for the mec2-1 strain (AID 157). The settings on record: S. cerevisiae mec2-1 strain, at 50.0 µM, stronger effect = higher value. Summed up:
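Growth inhibition is read against vehicle-treated controls after compound exposure of the mec2-1 yeast strain, which is defective in DNA damage repair or cell cycle control.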

The nature of test [3]: NCI Yeast Anticancer Drug Screen. Data for the sgs1 mgt1 strain (AID 161).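 Note: 0% = growth of cultures given vehicle only.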 The settings on record: S. cerevisiae sgs1 mgt1 strain, at 50.0 µM, stronger effect = higher value. A digest of the protocol:
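Growth of a repair-deficient yeast mutant was monitored after compound treatment and expressed as inhibition relative to vehicle-treated cultures.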

The nature of test [4]: NCI Yeast Anticancer Drug Screen. Data for the cln2 rad14 strain (AID 165).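 Note: 0% = growth equal to vehicle treated cultures.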 To be noted: S. cerevisiae cln2 rad14 strain, at 50.0 µM, stronger effect = higher value. A digest of the protocol: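 Growth inhibition, relative to vehicle-treated controls, is the read-out. The test organism is a yeast strain with defined genetic alterations, cln2 rad14.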
A short description of test [5]: NCI Yeast Anticancer Drug Screen. Data for the bub3 strain (AID 167). The settings on record: S. cerevisiae bub3 mutant strain, at 50.0 µM, stronger effect = higher value. Summed up: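 In this screen, a yeast mutant lacking normal mitotic checkpoint function is challenged with compound. Relative growth versus vehicle gives the inhibition value.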
A short description of test [6]: NCI Yeast Anticancer Drug Screen. Data for the mlh1 rad18 strain (AID 175). To be noted: S. cerevisiae mlh1 rad18 strain growth inhibition; at 50.0 µM; stronger effect = higher value. A digest of the protocol:
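Cells of a genetically altered yeast strain, deficient in DNA damage repair, were treated with compound. Their growth was then compared with that of vehicle-treated cultures to give inhibition.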

Regarding `COc1ccc(OC)c(NC(=O)Sc2c(Cl)c(Cl)nc(Cl)c2Cl)c1`, the growth inhibition in test [1] was 18.4%; in test [2] it was 13.2%; in test [3], 16.2%; in test [4], -8.9%; in test [5], -0.05%; in test [6], -10.2%.

Regarding `CCOc1ccc(NC(=O)/C(CC(=O)c2sc(Nc3ccc(C)cc3)nc2C)=N\NC(N)=S)cc1`, the growth inhibition was -33.3% in test [1]; 3.15% in test [2]; 8.95% in test [3]; -49.6% in test [4]; -11.4% in test [5]; -35.5% in test [6].

Regarding `CCOC(=O)c1[nH]c2nc(N)ncc2c(=O)c1C`, the growth inhibition was -0.15% in test [1]; -0.95% in test [2]; -0.15% in test [3]; 43.6% in test [4]; 12.8% in test [5]; 11.7% in test [6].

As to `CCCCCCOC(=O)c1ccccc1Cl`, the growth inhibition is 5.75% in test [1]; 9.35% in test [2]; -3.05% in test [3]; -16.9% in test [4]; 26.4% in test [5]; 34.2% in test [6].

Consider `CC1OC(O[C@@H]2OC=C(C=O)[C@@]3(O)CC[C@H](C)[C@@H]23)C(O)C(O)C1O` (some centres undefined), for which the growth inhibition in test [1] is 16.2%; in test [2], -10.4%; in test [3] it was 9.1%; in test [4] it was 7.6%; in test [5] it was -6.1%; in test [6], -39.2%.

As for `O=C(C#CP(=O)(O)c1ccccc1)c1ccccc1`, the growth inhibition in test [1] is 22.5%; in test [2], 16.4%; in test [3], -6.2%; in test [4] it was 17.5%; in test [5], -17.6%; in test [6], 3.05%.

`CC(=O)Nc1ccc(S(=O)(=O)N=S(C)C)cc1`: the growth inhibition was -10.8% in test [1]; -9.05% in test [2]; -24.9% in test [3]; -21.6% in test [4]; -40% in test [5]; 13.8% in test [6].

In the case of `CCCCCCCC[C@]1(O)C[C@H]2[C@@H]3CCc4cc(OC)ccc4[C@H]3CC[C@]2(C)[C@H]1O`, the growth inhibition in test [1] was -3.45%; in test [2], -10.7%; in test [3], -1.15%; in test [4] it was 7.1%; in test [5], -11.2%; in test [6], 0.5%.

With `CC1(C)C2CCC(=O)C1C(OCc1ccccc1)C2` (centres undefined), the growth inhibition in test [1] is -22.1%; in test [2], 15.7%; in test [3] it was -21.1%; in test [4], -0.85%; in test [5] it was -11.6%; in test [6] it was -47.4%.

With `COc1ccc(OC)c(NC(=O)CCCC(=O)C(C#N)c2ccccc2C)c1` (centres undefined), the growth inhibition in test [1] is 13.1%; in test [2], -4.9%; in test [3], -3.15%; in test [4], 11.2%; in test [5], 0.2%; in test [6], 2.05%.

With `Cc1ccc(-c2c3nc(c(-c4ccc(C)cc4)c4ccc([nH]4)c(-c4ccc(OCC5COC(C)(C)O5)cc4)c4nc(c(-c5ccc(C)cc5)c5ccc2[nH]5)C=C4)C=C3)cc1` (centres undefined), the growth inhibition in test [1] was -58.3%; in test [2], -32.9%; in test [3] it was -50.3%; in test [4], -23.9%; in test [5], -40.5%; in test [6] it was -66.7%.

For `COc1cccc(CCC(=O)O)c1`, the growth inhibition was -11.7% in test [1]; -9.75% in test [2]; -21.6% in test [3]; 31% in test [4]; -1.45% in test [5]; 2.7% in test [6].

For `Nc1c(S(=O)(=O)O)ccc2c1C(=O)c1ccccc1C2=O`, the growth inhibition is 27.9% in test [1]; 24.2% in test [2]; 34% in test [3]; 6.5% in test [4]; 49.1% in test [5]; 16.4% in test [6].

With `Cc1cc(C2(c3cc(C)c(O)c4ncccc34)OC(=O)c3ccccc32)c2cccnc2c1O`, the growth inhibition in test [1] was 84.6% (active); in test [2], 85.5% (active); in test [3], 50.6%; in test [4], 44%; in test [5] it was 66%; in test [6], 87.5% (active).

In the case of `O=S(=O)(c1ccccc1)C1(Sc2ccccc2)CC(Br)[C@@H](Br)C1` (some centres undefined), the growth inhibition was 21.9% in test [1]; 7.3% in test [2]; 25.5% in test [3]; 8% in test [4]; -6.65% in test [5]; -5.55% in test [6].

Regarding `NC(=O)Cn1c(=O)[nH]c(=O)c2[nH]cnc21`, the growth inhibition is -16.9% in test [1]; -2.1% in test [2]; -10.3% in test [3]; 5.4% in test [4]; -0.4% in test [5]; 6.85% in test [6].

For the compound `O=C(c1ccc(Cl)cc1)c1ccc2ccccc2c1`, the growth inhibition is -5.3% in test [1]; -8.6% in test [2]; 5.35% in test [3]; -3.4% in test [4]; 7.8% in test [5]; 4.1% in test [6].

Take `COc1cccc(NC(=S)NCc2cccnc2)c1`: the growth inhibition in test [1] was -13.4%; in test [2], -24.9%; in test [3], 9.1%; in test [4] it was 9.25%; in test [5] it was -13.2%; in test [6], -5.3%.

With `NC(=S)N/N=C1/C(=O)N(c2ccccc2)C(=O)C1C(=O)Nc1ccccc1` (centres undefined), the growth inhibition was 46.2% in test [1]; 16.8% in test [2]; 38% in test [3]; 0.9% in test [4]; -0.25% in test [5]; 39.1% in test [6].

The values are drawn from PubChem BioAssay (NCI).
